Composite z-score and z-score data for 15 molecules are collected here from PubChem BioAssay.

For assay [1], the system named is Plasmodium falciparum Sir2 (PF13_0152, Sir2A). The assay is described as follows: pfSir2 binders on small-molecule microarrays, primary screen, biochemical, small-molecule microarray, 635 nm fluorescence (AID 1098).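 Note: score merges spot fluorescence intensity with its signal-to-noise ratio.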 Conditions: small-molecule microarray binding, fluorescence 635 nm; higher = more signal.
A short description of assay [2]: small-molecule microarray binders of probe aDKK1, primary screen, biochemical, biotinylated probe, 635/667 nm fluorescence (AID 1099).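 Note: score merges 667nm spot fluorescence with signal to noise across triplicate slides; reference of the scale not given here.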 Particulars: higher = more signal.
A short description of assay [3]: small-molecule microarray binders of probe aCHRDL2, primary screen, biochemical, biotinylated probe, 635/667 nm fluorescence (AID 1100). Particulars: higher = more signal.
Assay [4] can be described thus: splicing luciferase reporter signal modulators, primary screen, spliceosome inhibition project, cell-based, HEK293, splice +/- reporter (AID 1101).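 Note: HEK293 cells carrying a splicing-competent luciferase reporter gene; test concentration not given here.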 Particulars: luminescence, 24 h, higher = more signal, called active from +8 up or from −8 down. (In general: A reporter such as luciferase makes a cellular process visible.)
Assay [5] addresses Fibroblast growth factor 10 (Homo sapiens) (UniProt O15520). The assay is described as follows: FGF10 binders on small-molecule microarrays, primary screen, biochemical, small-molecule microarray, 635 nm fluorescence (AID 1102). Conditions: FGF10 binding, fluorescence 635 nm, higher = more signal.
For assay [6], the system named is glycogen synthase kinase-3 (GSK3A per assay name; protocol says GSK3B). The assay is described as follows: GSK3 binders on small-molecule microarrays, primary screen, biochemical, small-molecule microarray, 635 nm fluorescence, GSK3A (AID 1103). Note: the record names both GSK3A and GSK3B. Conditions: small-molecule microarray binding, fluorescence 635 nm; higher = more signal.
Assay [7] has as its target Epidermal growth factor receptor (Homo sapiens) (UniProt P00533). The assay is described as follows: EGFR binders on small-molecule microarrays, primary screen, biochemical, small-molecule microarray, 635 nm fluorescence (AID 1104).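 Note: score merges 667 nm emission intensity with spot signal to noise over triplicate slides.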 Conditions: EGFR binding, higher = more signal.
For assay [8], the target named is Follistatin-related protein 3 (Homo sapiens) (UniProt O95633). The assay is described as follows: FSTL3 binders on small-molecule microarrays, primary screen, biochemical, small-molecule microarray, 635 nm fluorescence (AID 1105).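 Note: score merges emission near 667 nm and signal to noise per printed spot across three slides.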 Particulars: FSTL3 binding, higher = more signal.
Assay [9] deals with Dickkopf-related protein 1 (Homo sapiens) (UniProt O94907). The assay is described as follows: DKK1 binders on small-molecule microarrays, primary screen, biochemical, small-molecule microarray, 635 nm fluorescence scan (AID 1106).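 Note: score merges emission near 667 nm with signal to noise over three replicate slides.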 Conditions: DKK1 binding, higher = more signal.
The subject of assay [10] is Inhibin beta A chain (activin A). The assay is described as follows: INHBA (activin A) binders on microarrays, primary screen, biochemical, small-molecule microarray, 635 nm fluorescence scan (AID 1107).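 Note: mouse activin A protein probed at 4.33 µg/mL on printed slides; score merges bound-protein fluorescence near 667 nm with spot signal-to-noise.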 Particulars: small-molecule microarray binding, higher = more signal.

The structures appear in SMILES notation. Active and inactive are the calls of the source.

Chain of Follistatin-related protein 3 (Homo sapiens) (O95633 whole entry, looked up): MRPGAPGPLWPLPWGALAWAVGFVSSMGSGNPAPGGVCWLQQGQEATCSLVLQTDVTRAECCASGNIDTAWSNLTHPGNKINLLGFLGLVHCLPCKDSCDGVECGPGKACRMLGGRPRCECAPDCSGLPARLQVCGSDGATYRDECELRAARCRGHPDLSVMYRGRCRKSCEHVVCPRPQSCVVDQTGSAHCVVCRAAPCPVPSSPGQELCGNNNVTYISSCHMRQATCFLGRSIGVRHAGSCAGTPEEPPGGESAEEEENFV
Chain of Epidermal growth factor receptor (Homo sapiens) (P00533 whole entry, looked up): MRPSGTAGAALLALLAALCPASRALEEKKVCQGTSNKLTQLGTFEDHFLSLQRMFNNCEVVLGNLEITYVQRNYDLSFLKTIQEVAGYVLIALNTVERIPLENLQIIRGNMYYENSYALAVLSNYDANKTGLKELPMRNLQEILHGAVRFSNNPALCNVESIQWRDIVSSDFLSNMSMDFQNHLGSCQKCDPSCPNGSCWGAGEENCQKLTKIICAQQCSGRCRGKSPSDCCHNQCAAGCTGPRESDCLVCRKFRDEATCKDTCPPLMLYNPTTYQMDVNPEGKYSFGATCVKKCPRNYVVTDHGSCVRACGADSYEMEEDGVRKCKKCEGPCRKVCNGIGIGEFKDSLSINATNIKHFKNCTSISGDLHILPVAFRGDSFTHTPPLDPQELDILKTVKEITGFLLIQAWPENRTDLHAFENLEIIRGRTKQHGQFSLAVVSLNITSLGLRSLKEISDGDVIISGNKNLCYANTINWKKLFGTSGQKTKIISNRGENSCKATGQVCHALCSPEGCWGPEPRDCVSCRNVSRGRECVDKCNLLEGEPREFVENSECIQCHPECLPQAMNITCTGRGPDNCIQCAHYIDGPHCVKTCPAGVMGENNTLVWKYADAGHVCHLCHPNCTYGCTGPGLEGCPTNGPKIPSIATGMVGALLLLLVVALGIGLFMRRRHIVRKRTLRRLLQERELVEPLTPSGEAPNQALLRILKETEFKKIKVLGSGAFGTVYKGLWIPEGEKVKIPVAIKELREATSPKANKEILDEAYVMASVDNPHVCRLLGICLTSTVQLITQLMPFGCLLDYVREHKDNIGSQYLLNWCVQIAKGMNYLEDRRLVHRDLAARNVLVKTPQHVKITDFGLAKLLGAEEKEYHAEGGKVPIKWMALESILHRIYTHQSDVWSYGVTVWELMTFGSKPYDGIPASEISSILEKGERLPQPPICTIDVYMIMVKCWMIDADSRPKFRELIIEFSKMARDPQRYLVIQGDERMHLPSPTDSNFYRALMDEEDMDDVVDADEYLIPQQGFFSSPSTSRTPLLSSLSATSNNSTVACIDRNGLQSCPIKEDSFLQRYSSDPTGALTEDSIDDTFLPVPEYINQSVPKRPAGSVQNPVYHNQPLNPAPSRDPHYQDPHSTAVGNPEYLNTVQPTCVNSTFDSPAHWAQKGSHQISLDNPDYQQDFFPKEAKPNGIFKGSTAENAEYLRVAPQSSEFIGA
Chain of Fibroblast growth factor 10 (Homo sapiens) (O15520 whole entry, looked up): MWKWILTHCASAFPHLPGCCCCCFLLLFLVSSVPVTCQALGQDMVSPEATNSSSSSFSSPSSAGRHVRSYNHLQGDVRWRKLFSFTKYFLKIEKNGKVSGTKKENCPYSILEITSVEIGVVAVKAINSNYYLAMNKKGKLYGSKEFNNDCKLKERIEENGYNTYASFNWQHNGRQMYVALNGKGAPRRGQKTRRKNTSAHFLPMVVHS
Chain of Dickkopf-related protein 1 (Homo sapiens) (O94907 whole entry, looked up): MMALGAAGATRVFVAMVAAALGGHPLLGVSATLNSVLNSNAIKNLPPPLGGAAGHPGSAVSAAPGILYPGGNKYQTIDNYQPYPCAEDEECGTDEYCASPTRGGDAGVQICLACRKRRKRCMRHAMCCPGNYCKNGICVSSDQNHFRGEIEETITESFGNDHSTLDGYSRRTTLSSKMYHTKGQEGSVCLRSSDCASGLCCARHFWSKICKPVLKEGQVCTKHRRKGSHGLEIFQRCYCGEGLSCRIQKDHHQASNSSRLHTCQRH

As for `COc1ccc([Si](C)(C)[C@@H]2[C@@H](CCO)O[C@]3(C(=O)N(Cc4ccc(N5C(=O)c6ccccc6Oc6ccccc65)cc4)c4ccccc43)[C@H]2C)cc1`, the composite z-score was -0.364 in assay [1]; -0.0754 in [2]; 0.543 in assay [3]; -0.791 in assay [5]; -1.07 in assay [6]; -1.57 in [7]. The composite z-score in assay [8] was -0.644; in assay [9] it was -0.815; in assay [10], -0.557. The z-score in assay [4] was -0.853 (inactive).

`[N-]=[N+]=NCc1ccccc1C[C@]1(C(=O)NCCN2CCOCC2)COC(c2ccc(OCCCO)cc2)=N1`: the composite z-score in [1] was 1.49; in [2], 0.297; in [3], 0.853; in [5] it was 0.396; in assay [6], 0.966; in assay [7] it was -0.553. For the same molecule, the composite z-score in assay [8] was 0.101; in assay [9] it was -0.36; in [10] it was 0.978. The z-score in assay [4] was -0.995 (inactive).

For the molecule `COc1cc(C(O)C2C=CC3C(=O)NC(=O)C3N2Nc2ccc(Cl)cc2Cl)cc(OC)c1OC` (stereo not given), the composite z-score is 1.18 in [1]; 0.88 in assay [2]; 1.12 in assay [3]; 0.746 in [5]; 0.189 in [6]; -0.0874 in assay [7]. In addition, the composite z-score is 1.28 in assay [8], -0.675 in assay [9] and 1.11 in [10]. In addition, the z-score in [4] was 0.734 (inactive).

Take `O=C1N(Cc2ccccc2)c2ccccc2[C@H]2OC(c3ccc(OCCCO)cc3)=N[C@@]12CCS(=O)(=O)c1ccccc1`: the composite z-score in [1] is 0.703; in assay [2], -0.0921; in assay [3], 0.584; in assay [5], 1.06; in assay [6], 1.31; in assay [7], 0.385. Further, the results for the composite z-score in assay [8], in assay [9] and in assay [10] were 1.23, 0.379 and 0.808, respectively. For the same molecule, the z-score in assay [4] is 0.212 (inactive).

For the molecule `[N-]=[N+]=Nc1ccccc1[C@H]1OC(c2ccc(OCCCO)cc2)=N[C@@]1(Cc1ccccc1)C(=O)NCc1ccccc1`, the composite z-score in assay [1] was 0.427; in assay [2], 0.243; in assay [3], 0.712; in [5], 0.776; in assay [6] it was 1.12; in [7], -0.0565. The figures for the composite z-score in assay [8], in assay [9] and in [10] were 0.643, 0.865 and 0.774, respectively. For the same molecule, the z-score in assay [4] is -1.72 (inactive).

Consider `COC(=O)c1c(CC[C@@H](CO)NC(=O)N[C@@H](C)Cn2cc(C3(O)CCCC3)nn2)oc(C(C)=O)c1C(=O)OC`, for which the composite z-score is 0.513 in assay [1]; -0.196 in [2]; -0.206 in assay [3]; 0.308 in assay [5]; -0.161 in assay [6]; 0.0477 in assay [7]. For the same molecule, the composite z-score is 0.104 in assay [8], -0.217 in [9] and -0.338 in assay [10]. Also, the z-score in [4] is -1.45 (inactive).

On to `O=C(C=C(CC(O)c1cccc(Cl)c1)OCCF)OCCF` (stereo not given), for which the composite z-score in [1] was 1.87; in assay [2], 0.558; in assay [3], 0.913; in assay [5] it was -0.357; in assay [6] it was -0.571; in [7], -0.737. In addition, the composite z-score in assay [8] is -0.863; in assay [9], -0.735; in assay [10], 1.31. In addition, the z-score in [4] is -0.985 (inactive).

Turning to `C[C@@H]1ON(c2ccccc2)[C@H](c2ccccc2)[C@H]1C(=O)N1C(=O)OC[C@H]1Cc1ccccc1`, the composite z-score was 0.342 in assay [1]; -0.327 in [2]; -0.503 in [3]; 0.423 in [5]; 0.149 in [6]; 0.569 in [7]. Besides, the values for the composite z-score in [8], in assay [9] and in assay [10] were 0.697, 0.471 and 0.106, respectively. Moreover, in [4], the z-score was -0.34 (inactive).

As to `COC(=O)[C@@]1(Cc2ccccc2)[C@H]2c3cc(C(=O)N(C)C)n(Cc4ccccn4)c3C[C@H]2CN1C(=O)c1ccccc1`, the composite z-score was 1.57 in assay [1]; 1.44 in assay [2]; 1.37 in assay [3]; 0.548 in [5]; 0.225 in [6]; -0.805 in assay [7]. For the same molecule, the composite z-score is 0.155 in [8], -1.09 in [9] and 0.46 in [10]. Also, the z-score in [4] is -1.58 (inactive).

`CCCCC(=C=CC[C@H](O)c1ccccc1OCCO)C[C@H](O)c1ccccn1`: the composite z-score in [1] is 1.36; in assay [2], -0.127; in [3], 0.211; in assay [5], 0.551; in assay [6], -0.251; in [7], 0.324. Moreover, the composite z-score is 0.549 in assay [8], -0.0601 in assay [9] and 1.54 in [10]. Moreover, in [4], the z-score was -0.471 (inactive).

Regarding `COCCCNC(=O)[C@@H]1c2ccccc2C(=O)N(c2ccc(C)cn2)[C@H]1c1ccc(CO)cc1`, the composite z-score in assay [1] is 1.21; in [2] it was -0.281; in assay [3], 1.01; in [5], -1.87; in assay [6] it was -1.19; in assay [7], -2.24. The composite z-score in [8] was -1.84; in [9], -1.42; in [10], -1.84. Besides, the z-score in assay [4] was -0.517 (inactive).

In the case of `[N-]=[N+]=NCc1ccccc1[C@H]1OC(c2ccc(OCCCO)cc2)=N[C@@]1(Cc1ccccc1)C(N)=O`, the composite z-score was 1.51 in assay [1]; 1.19 in [2]; 0.947 in assay [3]; 0.923 in [5]; 0.644 in [6]; -0.43 in assay [7]. Also, the composite z-score in assay [8] is 0.546; in [9], -0.952; in assay [10] it was 0.669. In addition, the z-score in assay [4] is -0.312 (inactive).

For the molecule `C=CC[C@]1(C(=O)N(C)C)N=C(c2ccc(OCCCO)cc2)O[C@H]1c1ccccc1`, the composite z-score was 1.05 in [1]; 0.135 in [2]; 0.953 in assay [3]; 1.21 in assay [5]; 0.254 in assay [6]; -0.489 in assay [7]. The composite z-score in assay [8] was 0.479; in [9] it was -0.228; in assay [10], 0.832. Further, in assay [4], the z-score was -1.04 (inactive).

In the case of `Cc1ccc(N2C(=O)c3ccccc3[C@](C)(C(=O)NC(C)C)[C@@H]2c2ccc(CO)cc2)nc1`, the composite z-score was 0.118 in assay [1]; -0.0537 in assay [2]; 1.04 in assay [3]; -1.22 in assay [5]; -0.738 in assay [6]; -1.21 in assay [7]. For the same molecule, the results for the composite z-score in [8], in [9] and in assay [10] were -2.01, -1.63 and -2.54, respectively. Besides, the z-score in assay [4] is 0.415 (inactive).

`CC(C)CN1C(=O)[C@@]2(Cc3ccccc31)c1ccccc1C(=O)N(Cc1ccccc1)[C@H]2c1ccc(CO)cc1`: the composite z-score in assay [1] was -0.743; in assay [2] it was 0.236; in assay [3] it was 0.514; in assay [5], -0.701; in assay [6] it was -0.776; in [7], -0.636. The values for the composite z-score in [8], in [9] and in assay [10] were 0.554, -0.952 and -0.298, respectively. In addition, the z-score in [4] is -0.489 (inactive).
